Experimental data as given in PubChem BioAssay AID651597 (National Center for Advancing Translational Sciences (NCATS), 2012).
“And” between values parts separate entries of the source, which are not always exact repeats. Identical values can stand only once. Hit rate of the full screen: of about 1,100 compounds, about 390 (35%) were called active. About 30% were inconclusive and are not listed. This is one part of the list. A number with no mark means an inactive call. Calls follow the shape of the dose curve; as a rule, active = well fitted inhibition curve with a large enough effect; inconclusive = small, poorly fitted or top-dose-only effect; inactive = flat fitted curve, though single readings scatter.

Target: Luciferin 4-monooxygenase (Photinus pyralis) (UniProt P08659)
Test: qHTS of Nrf2 Activators: Hit Validation in Secondary FLuc Assay; also: nearly all actives have a fitted effect of over 65% in size
Conditions: firefly luciferase inhibition counter-screen, luminescence; series mostly up to 57.5 µM; activity, negative = inhibition: at the top concentration
From the text: Many diseases have some form of oxidative stress injury and ties to inflammation, causing a host of problems for the patient. The antioxidant response element (ARE) plays an important role in alleviating the harmful effects of oxidative stress. The antioxidant response element (ARE) is a transcriptional regulatory element involved in the activation of genes coding for a number of antioxidant proteins and detoxifying enzymes. These enzymes work in concert to protect tissues from oxidative insults and chemical toxicities in human hepatocytes and immune cells. The protective effects of ARE activation are primarily triggered through Nrf2 (NF-E2-related factor) binding to and activating AREs. It is known that Nrf2 controls the production of over 250 antioxidant and detoxification proteins (Hu et al., 2006), thereby protecting tissues by increasing cellular antioxidant content and suppressing inflammatory signaling pathways. The transcription factor Nrf2 is a central link between oxidative chemicals, such as phenolic antioxidants and electrophilic compounds, and the activation of ARE. Nrf2 levels are constitutively low as a consequence of its interaction with Keap1, which targets its degradation (Zipper and Mulcahy, 2002). Electrophiles react with key cysteine residues in Keap1, releasing Nrf2 and allowing its translocation to the nucleus. Once within the nucleus, Nrf2 complexes with coactivators such as p300, and binds to the AREs to induce gene transcription of cytoprotective enzymes, resulting in the prevention of toxicity. Activation of Nrf2 protects tissues by increasing cellular antioxidant content and suppressing inflammatory signaling pathways. Identifying novel and potent Nrf2 activators by using the AREc32 cell line to detect ARE activation by small molecules will lead to the identification and development of probes to study protective pathways in multiple tissues. These specific probes are essential to study the ARE pathway, and eventually to determine whether this pathway does activate genes that could protect against a host of diseases, including cardiovascular diseases, obesity, diabetes, Alzheimer's, and Parkinson's disease.
This project's aim is to identify novel and potent Nrf2 activators by using the AREc32 cell line to detect ARE activation by small molecules, which will lead to the identification and development of probes to study the ARE pathway. In this counter assay, we aim to identify false positive as identified from this primary assay using an FLuc assay with an inhibiting read-out.
NIH Chemical Genomics Center [NCGC]
NIH Molecular Libraries Probe Centers Network [MLPCN]
Assay Submitter (PI): Curtis Klaassen, University of Kansas Medical Center
Assess whether an activator in the primary assay potentially causes such activation by inhibitor-induced stabilization of the firefly luciferase reporter enzyme by determining whether it inhibits firefly luciferase in the presence of Km concentrations of its substrates (ATP and D-luciferin).
% is scaled to controls: 0 for no effect and ±100 for the full control effect; potency is read from the fitted curve at half-maximal effect.

Structure (SMILES)	Potency	activity, negative = inhibition
Cc1csc(NC(=O)/C=C/c2ccco2)n1	3.01 µM (active)	–
COc1cccc(C2=CC(c3cccs3)n3nnnc3N2)c1 (centres undefined)	–	-29.4%
COc1ccc(/C=C2/CCCC(CN(C)C)C2=O)cc1 (centres undefined)	3.38 µM (active)	–
Cn1c(/C(C#N)=C(\O)c2cc(Cl)sc2Cl)nc2ccccc21	–	-24.2%
Brc1cc(Cc2nnc(-c3ccccc3)o2)c(Br)s1	–	-2.05%
COc1ccc2[nH]c3c(NCc4ccco4)ncnc3c2c1	4.78 µM (active)	–
O=C(/C=C/c1ccco1)NC(=S)Nc1ccccc1N1CCCC1	–	-27.1%
Cc1cc(C(=O)Nc2cc(Br)ccc2O)on1	–	-27.5%
Cc1cc(C)n(S(=O)(=O)/C=C/c2ccccc2)n1	–	2.85%
Nc1c(C(=O)Nc2ccccc2Br)sc2nc(-c3cccs3)ccc12	8.49 µM (active)	–
O=C(Nc1nc(-c2ccncc2)cs1)c1ccco1	12 µM (active)	–
COc1ccc(OC)c2sc(NC(=O)CCS(=O)(=O)c3ccccc3)nc12	–	-25.5%
N#C/C(=C(/O)c1ccco1)c1nc2ccccc2s1	2.39 µM (active) and 2.69 µM (active)	–
Clc1ccc(-c2nnc(-c3cccc4ccccc34)o2)cc1	1.35 µM (active)	–
CCOc1ncccc1-c1nc(-c2cccs2)no1	15.1 µM (active)	–
Cc1ccc2nc(/C(C#N)=C\c3ccc([N+](=O)[O-])o3)[nH]c2c1	8.49 µM (active)	–
O=C(Nc1ccc2ccccc2c1)c1ccc(Br)o1	1.2 µM (active)	–
Cc1nc([N+](=O)[O-])c(Br)n1Cc1ccccc1	–	2.06%
NC(=O)c1cc2c3ccccc3ccn2c1-c1ccccc1	13.5 µM (active)	–
COC(=O)c1sccc1NC(=O)c1cc(C)on1	–	6.05%
Cc1ccc(S(=O)(=O)c2nc(S(C)(=O)=O)sc2N2CCCCC2C)cc1 (centres undefined)	–	3.09%
COc1ccccc1NC(=O)c1ccc(Cl)c(S(=O)(=O)NCc2ccco2)c1	–	-25.3%

Structure (SMILES)	Potency	activity, negative = inhibition
COC(=O)c1ccccc1NC(=O)COCc1cc(-c2cccs2)on1	–	-17.5%
O=C(CN1CCN(Cc2ccccc2)CC1)N/N=C\C=C/c1ccco1	–	-3.19%
CC(=NNc1ccc2ccccc2n1)c1ccccc1O	0.0169 µM (active)	–
O=C1CC(C(=O)Nc2ccc(Br)cc2)S/C(=N\N=C\c2ccco2)N1 (centres undefined)	–	-7.55%
COc1cccc(/C=C2/CCC(CN(C)C)C2=O)c1 (centres undefined)	1.51 µM (active)	–
O=C(CNC(=S)NC(=O)c1ccccc1Br)c1ccccc1	–	-2.89%
COc1ccc(Cl)cc1C(=O)O/N=C(\N)c1ccc(Cl)cc1	9.53 µM (active)	–
Cc1cccc(-c2nnc(-c3cccc4ccccc34)o2)c1	0.675 µM (active)	–
CCc1nn2c(-c3ccco3)ccnc2c1-c1ccccc1	–	6.51%
Nc1nccc(/C=C/c2c(F)cccc2Cl)n1	9.53 µM (active)	–
Cc1cccc(C)c1NC(=S)NC(=O)c1cccc(Cl)c1	–	-4.09%
O=C(NNC(=O)c1nc(Cl)ccc1Cl)c1ccc(F)cc1	–	-24.8%
O=C(NNC(=O)c1sccc1-n1cccc1)c1cccc(Cl)c1	–	-17.1%
COc1ccc2oc3cc(Cl)ccc3c(=O)c2c1	1.69 µM (active)	–
C=CCSc1nccc(-c2cc(Cl)sc2Cl)n1	–	-29.5%
CSc1nsc(SC)c1NC(=O)Nc1ccccn1	–	-27.9%
COC(=O)c1cc(S(=O)(=O)C(C)C)c(S(C)=O)s1 (centres undefined)	–	1.94%
COc1c(C(=O)Nc2nnc(C3CC3)s2)csc1Cl	7.57 µM (active)	–
Clc1ccccc1NN=Cc1ccccn1	2.13 µM (active)	–
O=C(NC1CCCCC1)N(c1ccccc1)c1nnc(-c2cccc([N+](=O)[O-])c2)s1	16.9 µM (active)	–
Cc1sc2ncnc(SCc3ccco3)c2c1C	–	-5.64%
O=C(CC1S/C(=N/N=C/c2ccco2)NC1=O)Nc1ccccc1 (centres undefined)	–	-0.127%

Structure (SMILES)	Potency	activity, negative = inhibition
CC(=O)Cn1nnc2sc(-c3ccccc3)cc2c1=O	6.01 µM (active) and 5.36 µM (active)	–
CCn1c(/C=C/c2ccccc2)nc2ccccc2c1=O	–	-25.2%
COC(=O)C1=C(C)N(C)C(=O)/C1=C\c1ccco1	–	-22.6%
CSc1ccccc1NC(=O)c1cc(-c2cccs2)on1	3.38 µM (active)	–
O=C(Nc1ccccc1C(=O)N/N=C/c1ccco1)c1ccccc1	7.57 µM (active)	–
O=C(c1ccc([N+](=O)[O-])o1)N1CCN(c2nc3c(Cl)cccc3s2)CC1	–	-26%
O=[N+]([O-])c1ccccc1C=NNc1ccccc1	2.69 µM (active)	–
COC(=O)c1sccc1NC(=O)c1cccc(Cl)c1	–	-4.91%
Brc1ccc2nc(-c3ccco3)c(Cc3ccsc3)n2c1	5.36 µM (active)	–
O=[N+]([O-])c1cnccc1-n1nnc2ccccc21	–	4.14%
Cc1csc(NC(=S)NC(=O)c2ccccc2)n1	2.13 µM (active)	–
O=C(CC(=O)Nc1ccccc1[N+](=O)[O-])Nc1ccccc1[N+](=O)[O-]	–	0.965%
Cc1nn2c(-c3ccccc3)nnc2c2ccccc12	10.7 µM (active)	–
O=C(COCc1cc(-c2ccc(F)cc2)on1)Nc1cc(Cl)ccc1O	–	2.84%
O=C(O)c1ccc(-n2ncc(Cl)c(Cl)c2=O)cc1	–	4.91%
Cc1ccc(Cc2c(-c3ccco3)nc3c(C)cc(Br)cn23)cc1	5.36 µM (active)	–
CN1c2ccsc2/C(=N/Nc2ccccc2)CS1(=O)=O	7.57 µM (active)	–
O=c1oc2ccc(Cl)cc2nc1/C=C(\O)c1ccco1	–	-26.9%
O=C1/C(=C/c2ccccc2O)SC(=S)N1Cc1cccnc1	16.9 µM (active)	–
C(=N\Nc1nc2ccccc2[nH]1)/c1c[nH]c2ccccc12	1.35 µM (active)	–
O=C1N/C(=N\N=C\c2ccco2)SC1Cc1ccc(F)cc1 (centres undefined)	–	-17.3%
Cc1ccc(S(=O)(=O)/N=C(/NNC(=O)c2cccc(Cl)c2)c2ccccc2)cc1	5.36 µM (active)	–

Structure (SMILES)	Potency	activity, negative = inhibition
COc1ccc(NC(=O)CSc2ccc(-c3ccco3)nn2)cc1OC	15.1 µM (active)	–
CSc1nsc(SC)c1C(=O)Nc1ccc(Cl)cc1	–	-1.94%
O=C(CCS(=O)(=O)c1ccccc1)Nc1nc2ccc(F)cc2s1	–	-26%
CN1C2CCC1/C(=C\c1ccccc1)C(=O)/C2=C\c1ccccc1	–	-3.98%
c1ccc(CNc2nc(NCc3ccco3)nc(N3CCOCC3)n2)cc1	–	5.72%
COc1ccc(NC(=O)c2cc(-c3cccs3)on2)c(OC)c1	–	-23.9%
CCOC(=O)c1c(NC(=O)/C=C/c2ccc(C)o2)sc(C)c1C	13.5 µM (active)	–
Cc1ccc(S(=O)(=O)c2nc(S(C)(=O)=O)sc2N2CCC(O)CC2)cc1	–	-0.609%
C/C(=N\Nc1ccccn1)c1ccc(Br)s1	12 µM (active)	–
COC(=O)c1sccc1NC(=O)c1ccccc1F	–	2.44%
Cc1cccc(CC2S/C(=N/N=C/c3ccco3)NC2=O)c1 (centres undefined)	–	-7.31%
CN(Cc1ccccc1)C(=O)c1ccc([N+](=O)[O-])o1	–	1.73%
N/C(=N\OC(=O)c1ccco1)c1cccc(Br)c1	2.39 µM (active)	–
COc1ccc(NC(=O)c2cc(-c3ccco3)on2)c(OC)c1	–	-4.64%
Cc1ccc(N=C2NC(=O)/C(=C/C=C/c3ccco3)S2)cc1	8.49 µM (active)	–
O=C(Nc1nccs1)c1cc(-c2ccco2)nc2ccccc12	6.01 µM (active)	–
CC(C)(C)OC(=O)NCCC(=O)N/N=C/c1cccc2cccnc12	–	-3.55%
CCCS(=O)(=O)c1nc(S(=O)(=O)c2ccc(C)cc2)c(N2CC(C)OC(C)C2)s1 (centres undefined)	–	-1.58%
COC(=O)c1cc2nc(-c3ccccc3)cc(C(F)(F)F)n2n1	–	0.282%
O=C(Cn1cnc2ccccc21)N/N=C/C(Br)=C/c1ccccc1	–	-29.9%
Cc1ccc(S(=O)(=O)c2nc(S(C)(=O)=O)sc2N2CC(C)OC(C)C2)cc1 (centres undefined)	–	8.48%
O=C(/C=C/c1ccccc1)Nc1ncn[nH]1	10.7 µM (active)	–

Structure (SMILES)	Potency	activity, negative = inhibition
COc1ccc(Cl)cc1C(=O)O/N=C(\N)c1ccncc1	–	-28.3%
CC1(C)CC[C@]2(C(=O)n3ccnc3)CC[C@]3(C)[C@H](C(=O)C=C4[C@@]5(C)C=C(C#N)C(=O)C(C)(C)[C@@H]5CC[C@]43C)[C@@H]2C1	0.478 µM (active)	–
CCn1ncc(Br)c1C(=O)Nc1cc([N+](=O)[O-])ccc1C	–	-0.338%
c1coc(-c2ccnc3nc(-n4cccc4)nn23)c1	–	-29.9%
O=C(Nc1ccccc1)Nc1cccc2nsnc12	2.69 µM (active)	–
Cc1nc2ccccc2c(=O)n1NCc1cc(Br)cs1	–	-27.8%
O=C(/C=C/c1ccco1)Nc1cccc(S(=O)(=O)N2CCOCC2)c1	13.5 µM (active)	–
CC(=O)N(/N=C1\Sc2ccccc2C1=O)c1ccccc1	0.301 µM (active)	–
CNc1ccc(Br)cc(C(=O)/C=C/c2cccc(OC)c2)c1=O	8.49 µM (active)	–
NC(=O)c1ccsc1NC(=O)COC(=O)[C@@H]1CCCN1C(=O)c1cccs1	–	-14.2%
COC(=O)c1sccc1NC(=O)c1ccc(OC)c(OC)c1	–	1.53%
Cc1cc(Br)cn2c(Cc3ccccc3)c(-c3ccco3)nc12	9.53 µM (active)	–
Cc1cccc(N=C/C(C(=O)C(F)(F)F)=C(\O)c2ccco2)c1	10.7 µM (active)	–
O=C1C(=C2CCc3ccccc32)Cc2ccccc21	0.301 µM (active)	–
Cc1ccc(C(=O)N/N=C/c2ccc(-c3ccc(Br)cc3[N+](=O)[O-])o2)o1	3.79 µM (active)	–
Cc1cccc(C)c1OCC(=O)N/N=C/C=C/c1ccco1	–	-26.1%
CC(C)Nc1ccc(-c2nc(-c3ccco3)no2)cc1[N+](=O)[O-]	0.213 µM (active)	–
c1ccc(-c2noc(-c3cccnc3)n2)cc1	3.01 µM (active)	–
CCn1c(NC(=O)c2ccccc2)nc2ccccc21	9.53 µM (active)	–
C1=C(c2ccc(-c3ccccc3)cc2)Nc2ncnn2C1c1ccco1 (centres undefined)	10.7 µM (active)	–
CCOC(=O)c1cnc(-c2ccccc2)nc1-c1ccccc1	–	-24.4%
